Screens from PubChem BioAssay.
FBW7 activator: human FBW7 E3 ligase activation, primary screen. normalized activity (activation), % at 26.1 µM. AlphaScreen FBW7–phospho-cyclin E peptide binding, activator screen. 650,000 compounds, 0.13% hits. Q969H0; in the data active means normalized activity above about 1.9%;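 further: purified mutant Fbw7 with reduced substrate affinity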
Target sequence (Q969H0 whole entry, looked up): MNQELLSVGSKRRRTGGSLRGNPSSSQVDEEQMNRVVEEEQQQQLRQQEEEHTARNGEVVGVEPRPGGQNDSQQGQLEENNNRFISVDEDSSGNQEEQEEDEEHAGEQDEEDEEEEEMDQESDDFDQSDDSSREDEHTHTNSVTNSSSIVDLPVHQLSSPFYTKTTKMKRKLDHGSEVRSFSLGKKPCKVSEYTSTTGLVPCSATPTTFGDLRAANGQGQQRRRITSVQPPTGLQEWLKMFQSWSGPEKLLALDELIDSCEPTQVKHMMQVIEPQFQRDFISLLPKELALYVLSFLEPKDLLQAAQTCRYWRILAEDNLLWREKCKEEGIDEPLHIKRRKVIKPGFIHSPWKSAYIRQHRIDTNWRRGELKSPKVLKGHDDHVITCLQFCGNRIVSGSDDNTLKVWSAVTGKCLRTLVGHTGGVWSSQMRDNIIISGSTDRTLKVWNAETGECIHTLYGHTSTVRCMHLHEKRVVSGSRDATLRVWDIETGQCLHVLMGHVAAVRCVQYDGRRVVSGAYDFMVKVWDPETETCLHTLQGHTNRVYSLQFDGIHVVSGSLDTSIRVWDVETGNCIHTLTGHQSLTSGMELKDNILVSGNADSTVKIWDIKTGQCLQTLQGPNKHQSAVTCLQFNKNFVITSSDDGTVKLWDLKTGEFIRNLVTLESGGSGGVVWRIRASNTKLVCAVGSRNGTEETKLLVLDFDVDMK
MITF inh: inhibitors of human MITF | AlphaScreen MITF homodimerization, bead proximity signal | 650,000 compounds, 0.91% hits | inhibition, % at 2.6 µM; in the data active means inhibition above about 50%
GPR151 activ: human GPR151 activation; 650,000 compounds, 1% hits; activation, % at 11.2 µM; PathHunter beta-arrestin GPR151 cells, luminescence; Q8TDV0; in the data active means activation above about 4.9%
TEAD-YAP inh: TEAD-YAP interaction inhibition; AID 1259422; HEK-TIYL cells, TEAD-Gal4/YAP UAS-luciferase luminescence; 640,000 compounds, 1.4% hits; inhibition, % at 9.12 µM; in the data active means inhibition above about 32%
Each line names hits and unclear results; the compound was inactive in the other large screens. In the library only some 3.5% were active in any assay of this set; here they are far more common.

COc1cccc(C(=O)N2CCN(c3cccc(C)c3C)CC2)c1	TEAD-YAP inh 32.8
CN1CCN(Cc2cccc(Oc3ccccc3)c2)CC1	none
NC(=O)c1cnn(-c2ccnc(NC(=O)Cc3ccc(F)cc3)c2)c1	TEAD-YAP inh 75.5
CC1=CC(=C2C(=O)c3ccccc3C2=O)C=C(C)N1C(C)C	TEAD-YAP inh 67
O=Cc1ccc(-c2ccc(NC3CC3)nc2)cc1	TEAD-YAP inh 34
COc1ccc(CC(=O)NCc2ccc(F)cc2)cc1	TEAD-YAP inh 46
COc1cccc(C(=O)/C=C\Nc2ccc3c(c2)OCO3)c1	TEAD-YAP inh 85
N#C/C(=C\c1ccc(-c2cc(C(F)(F)F)ccc2Cl)o1)C(N)=O	none
Cc1cc(-c2ccccc2)nc(SCC(=O)Nc2ccccc2C#N)n1	none
NC(=O)c1cccc(-c2cnn3c(N4CCCCC4CCO)ccnc23)c1 (configuration not stated)	none
O/C(=C\c1ccc2ccccc2n1)c1ccc(O)cc1O	TEAD-YAP inh 75.0
CC(=O)NC1=NC(=O)/C(=C/c2cc(C)n(-c3ccc4c(c3)OCO4)c2C)S1	none
O=C(/C=C/c1ccc(F)cc1)c1ccc(N2CCOCC2)cc1	none
CCOc1ccccc1CNc1ncnc2c1nc1n2CCCCC1	TEAD-YAP inh 41
O=c1c(-c2ccccc2)c(N2CCN(c3cccc(Cl)c3)CC2)c1=O	none
O=C(CSc1nc(-c2ccccc2)ns1)N1CCCCCC1	TEAD-YAP inh 39.5
Cc1cccc(NC(=O)c2cc([N+](=O)[O-])ccc2Cl)c1O	TEAD-YAP inh 33
CCOC(=O)C1=C(O)/C(=C/N(C)C)SC1=Nc1ccc([N+](=O)[O-])cc1	none
Cc1ccsc1C(=O)Nc1nc2ccc(S(C)(=O)=O)cc2s1	TEAD-YAP inh 62.2
CC(C)(C)OC(=O)N1CCCC(c2ccnc3cc(C(C)(C)C)nn23)C1 (configuration not stated)	FBW7 activator 2.1
Cc1occc1C(=O)N/N=C/c1c(O)ccc2ccccc12	TEAD-YAP inh 47
O=C(Nc1nc(-c2cccc([N+](=O)[O-])c2)cs1)c1ccccc1	none
CCCCNc1ncnc2sc(C)cc12	TEAD-YAP inh 37
CN(C)C(=O)c1cc(-c2cn[nH]c2)ccc1NC(=O)[C@@H]1Cc2cc(F)ccc2CN1	none
COc1cc(NC(=O)c2cnc(N3CCN(c4ccccn4)CC3)s2)cc(OC)c1OC	TEAD-YAP inh 41
Cc1cccc(-n2nc3c(c2NC(=O)c2ccc([N+](=O)[O-])cc2)CSC3)c1C	none
CN(c1ccc(C(=O)Nc2ccccc2)cc1)S(=O)(=O)c1ccccc1	none
COc1cc(C(=O)Nc2sc3c(c2C#N)CCC3)cc(OC)c1OC	TEAD-YAP inh 41
CCN(CC)c1ccc(N)c(C)c1	MITF inh 80
Cc1ccoc1C(=O)N1CCC(Oc2ccc(C(=O)NCCc3ccccc3)cc2)CC1	TEAD-YAP inh 83
CCOc1ccc(OCC(=O)Nc2ccccc2CC)cc1	none
Cc1ccc(OCC(=O)Nc2cccc(C(=O)O)c2)c(Br)c1	TEAD-YAP inh 98
O=C1CN(S(=O)(=O)c2ccc(F)cc2)CCN1c1ccc(F)cc1	none
Cc1ncn(-c2ccc(Nc3ncc4cccc(-c5ccc(F)cc5)c4n3)cc2)n1	none
O=C(Nc1cc(Cl)ccc1O)c1cnn2cccnc12	none
CC(=O)NNC(=O)c1ccc(NC(=O)c2ccccc2)cc1	none
NCCOc1ccc(C(=O)Nc2ccc3[nH]ncc3c2)cn1	TEAD-YAP inh 54
COc1cccc2c1OC(c1ccccc1Cl)N1N=C(c3ccc(C)o3)CC21 (configuration not stated)	TEAD-YAP inh 44
COc1ccc(/C=C/C(=O)Nc2nc(CN3CCc4ccccc4C3)cs2)cc1OC	TEAD-YAP inh 45
CCOC(=O)C1CCCN(C(=O)C(=O)c2c[nH]c3ccccc23)C1 (configuration not stated)	none
Cn1cc(-c2ncoc2-c2ccnc(Nc3ccc(N4CCOCC4)cc3)c2)cn1	none
Brc1ccc(-n2cc(-c3ccccc3)c3c(N4CCN(c5ccccc5)CC4)ncnc32)cc1	none
CCOc1ccc(C(=O)Nc2ccccc2[N+](=O)[O-])cc1Br	none
Cc1ccc(Nc2nc(N3CCOCC3)c3ccccc3n2)cc1Cl	none
CC(C)n1cnc2c(NC3CC3)nc(Nc3cnccn3)nc21	TEAD-YAP inh 38.5
O=C(O)C1Nc2c(I)cccc2C2C=CCC12 (configuration not stated)	MITF inh 83.2
CCN(CC)C(=O)CSc1nc2c(C)cccc2cc1C#N	none
CCOC(=O)C1=C(N)n2c(s/c(=C\c3ccc(OC)c(OC)c3)c2=O)=C(C#N)C1c1ccc(OC)c(OC)c1 (configuration not stated)	TEAD-YAP inh 59
COc1ccc2c(C)nc(/N=C(\N)NC(C)=O)nc2c1	none
COc1ccc(-c2nc3cc(C)ccc3o2)cc1N	TEAD-YAP inh 88
O=C(NCCc1nc(-c2ccncc2)n[nH]1)c1cccs1	none
N/C(=N\OC(=O)c1cc(Cl)ccc1Cl)c1ccccn1	TEAD-YAP inh 44
CCCOC(=O)c1c(NC(=O)/C=C/C(=O)O)sc2c1CCCCC2	none
O=C(Nc1cccc(O)c1)c1cc(C2CC2)on1	TEAD-YAP inh 83.8
CCOC(=O)c1c(C)[nH]c(-c2csc(N)n2)c1C	TEAD-YAP inh 32.3
CC1=C(C(=O)OC2CCCC2)C(c2ccc(Cl)cc2)C2=C(CC(C)(C)CC2=O)N1 (configuration not stated)	none
Oc1c(C(Nc2ccccn2)c2ccc(C(F)(F)F)cc2)ccc2cccnc12 (configuration not stated)	TEAD-YAP inh 46
CC(=O)NC(c1ccc2ccccc2c1)c1ccc2cccnc2c1O (configuration not stated)	TEAD-YAP inh 80
c1ccc(-c2nc3ccccc3s2)cc1	none
CC1CN(Cc2cc([N+](=O)[O-])c3cccnc3c2O)CC(C)O1 (configuration not stated)	MITF inh 83.7, TEAD-YAP inh 53.8
OCC#CCSc1nc2ccccc2s1	none
O=C(Cc1ccc(N2CCC(NCCn3ccnc3)CC2)cc1)NCc1ccccc1	TEAD-YAP inh 47
CC(=O)NCC(=O)OCC(=O)Nc1ccccc1[N+](=O)[O-]	none
CN(C)/C=C/C=C/C=C1\CCC/C(=C\C=C\N(C)C)C1=O	MITF inh 78
Cc1nc2ccccn2c1-c1csc(N)n1	TEAD-YAP inh 44.2
O=C(/C=C/c1ccc(Br)cc1)N1CCOCC1	none
CCNCc1cc(Br)ccc1OC	none
COCCn1c(=NC(=O)c2cc(=O)c3ccccc3o2)sc2cc(OC)ccc21	none
